About 7,900 targets were measured; listed, in parts, are those with a hit and a random draw of the rest. About 0.6% of all pairs of compound and target were hits.
Columns and labels:
Experiment in all cases: log2 fold change, soluble protein after heating vs DMSO (PISA); higher = thermal stabilisation; K562 cells, 10 uM, 30 min; active = over 0.2 and 3.5 SD of the protein, either way, in both replicates (recomputed)
ZW10 = ZW10 (UniProt O43264)
Summary of the method: (§1)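 K562 cells at 2×10^6 cells/mL were exposed to 10 μM compound for 30 min, then aliquots were heated for 3 min across 48°C-58°C, pooled, and extracted in PBS containing 0.5% NP-40 at 4°C. The supernatant after 21,000xg for 90 min was taken as soluble protein and measured by TMTpro 16plex LC-MS/MS with channel sums equalised. Thermal stability is reported relative to control samples, with values from duplicates. Fold changes are given on a log2 scale.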

ZWILCH = ZWILCH (UniProt Q9H900)
ZWILCH, sequence (Q9H900 whole entry, looked up): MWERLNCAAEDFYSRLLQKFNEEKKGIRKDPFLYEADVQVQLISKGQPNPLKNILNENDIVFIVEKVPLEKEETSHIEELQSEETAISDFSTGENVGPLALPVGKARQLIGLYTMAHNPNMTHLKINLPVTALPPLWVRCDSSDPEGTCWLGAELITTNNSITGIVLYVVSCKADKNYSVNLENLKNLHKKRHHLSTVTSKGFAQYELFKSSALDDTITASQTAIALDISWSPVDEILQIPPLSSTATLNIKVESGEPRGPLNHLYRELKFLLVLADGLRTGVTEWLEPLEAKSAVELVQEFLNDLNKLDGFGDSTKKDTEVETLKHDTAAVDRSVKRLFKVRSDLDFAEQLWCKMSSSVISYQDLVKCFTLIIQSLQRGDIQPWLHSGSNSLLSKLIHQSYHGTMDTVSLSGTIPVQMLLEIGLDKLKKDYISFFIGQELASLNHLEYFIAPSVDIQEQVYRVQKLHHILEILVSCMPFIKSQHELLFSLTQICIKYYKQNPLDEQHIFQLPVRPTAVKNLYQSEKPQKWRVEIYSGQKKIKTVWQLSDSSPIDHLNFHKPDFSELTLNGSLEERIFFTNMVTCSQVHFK
Summary of the method: as §1

ZYG11B = ZYG11B (UniProt Q9C0D3)
ZYG11B, sequence (Q9C0D3 whole entry, looked up): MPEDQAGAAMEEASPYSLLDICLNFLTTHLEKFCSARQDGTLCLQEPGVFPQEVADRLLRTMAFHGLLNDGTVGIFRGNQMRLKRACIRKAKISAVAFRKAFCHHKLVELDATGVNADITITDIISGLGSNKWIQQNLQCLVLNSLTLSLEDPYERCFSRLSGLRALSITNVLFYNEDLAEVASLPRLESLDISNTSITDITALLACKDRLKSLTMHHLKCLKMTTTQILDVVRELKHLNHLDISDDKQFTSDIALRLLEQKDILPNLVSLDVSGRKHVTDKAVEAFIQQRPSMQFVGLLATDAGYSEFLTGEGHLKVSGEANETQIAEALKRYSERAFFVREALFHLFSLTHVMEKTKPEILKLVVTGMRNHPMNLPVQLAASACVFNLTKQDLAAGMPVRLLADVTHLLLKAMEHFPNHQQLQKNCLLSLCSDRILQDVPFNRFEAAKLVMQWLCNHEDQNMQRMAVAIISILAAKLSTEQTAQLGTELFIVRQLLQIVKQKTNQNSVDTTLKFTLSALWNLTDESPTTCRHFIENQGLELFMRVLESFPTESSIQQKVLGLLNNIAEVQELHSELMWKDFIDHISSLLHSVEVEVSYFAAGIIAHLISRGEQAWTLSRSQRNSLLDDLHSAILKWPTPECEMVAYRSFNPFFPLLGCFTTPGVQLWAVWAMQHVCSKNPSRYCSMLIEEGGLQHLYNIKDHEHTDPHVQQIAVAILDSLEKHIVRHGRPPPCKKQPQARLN
Summary of the method: as §1

Measured: log2 fold change

ZW10, sequence (O43264 whole entry, looked up): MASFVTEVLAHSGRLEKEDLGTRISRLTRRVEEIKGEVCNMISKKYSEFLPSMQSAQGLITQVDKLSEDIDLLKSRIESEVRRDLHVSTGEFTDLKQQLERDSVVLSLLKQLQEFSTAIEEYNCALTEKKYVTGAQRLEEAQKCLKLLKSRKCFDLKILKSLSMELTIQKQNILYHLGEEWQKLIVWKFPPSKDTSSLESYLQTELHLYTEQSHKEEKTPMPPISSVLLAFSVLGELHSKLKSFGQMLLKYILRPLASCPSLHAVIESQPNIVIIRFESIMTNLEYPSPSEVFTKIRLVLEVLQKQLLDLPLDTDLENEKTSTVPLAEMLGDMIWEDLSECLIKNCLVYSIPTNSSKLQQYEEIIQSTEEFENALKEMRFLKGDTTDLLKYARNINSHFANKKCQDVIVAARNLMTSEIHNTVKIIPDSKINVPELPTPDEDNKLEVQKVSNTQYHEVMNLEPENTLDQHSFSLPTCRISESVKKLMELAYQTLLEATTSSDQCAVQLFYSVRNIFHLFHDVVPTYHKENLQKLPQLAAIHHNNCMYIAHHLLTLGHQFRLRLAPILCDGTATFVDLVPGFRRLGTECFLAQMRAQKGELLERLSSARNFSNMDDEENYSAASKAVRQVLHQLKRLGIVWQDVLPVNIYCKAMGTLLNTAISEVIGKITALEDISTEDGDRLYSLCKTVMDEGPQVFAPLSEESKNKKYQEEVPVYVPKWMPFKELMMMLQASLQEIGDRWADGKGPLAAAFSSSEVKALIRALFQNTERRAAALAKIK

CCn1c(C(=O)N(C2CC2)C2CC2)cc2c3c(ncn3C)c(Nc3cc(C)n(C)n3)nc21
inactive: ZW10 -0.06 | ZWILCH 0.021 | ZYG11B -0.017

CC(C)(O)CC(=O)NCCn1ccc2ncnc(Nc3ccc(Oc4cccc(C(F)(F)F)c4)c(Cl)c3)c21
inactive: ZW10 -0.027 | ZWILCH 0.012 | ZYG11B -0.017

Cc1cccc(-c2[nH]c(C(C)(C)C)nc2-c2ccc3nccnc3c2)n1
inactive: ZW10 0.006 | ZWILCH 0 | ZYG11B -0.039

CS(=O)(=O)c1ccc(-c2cnc(N)c(C(=O)Nc3ccccc3)n2)cc1
inactive: ZW10 0.027 | ZWILCH -0.003 | ZYG11B 0.01

NC1(Cc2ccc(Cl)cc2)CCN(c2ncnc3[nH]ccc23)CC1
inactive: ZW10 -0.062 | ZWILCH -0.049 | ZYG11B 0.055

NC(=O)c1cnc(N[C@@H]2CCCC[C@@H]2N)nc1Nc1cccc(-n2nccn2)c1
inactive: ZW10 -0.027 | ZWILCH -0.085 | ZYG11B 0.022

COC(=O)[C@H](CCSC)NC(=O)c1ccc(NC[C@@H](N)CS)cc1-c1ccccc1
inactive: ZW10 -0.079 | ZWILCH -0.077 | ZYG11B 0.013

CCN(CC)Cc1ccc2cc(COC(=O)Nc3ccc(C(=O)NO)cc3)ccc2c1 [givinostat]
inactive: ZW10 0.096 | ZWILCH 0.046 | ZYG11B -0.009

c1cc(OCCN2CCCCC2)cc(-c2n[nH]c3ccc(-c4nnc[nH]4)cc23)c1
inactive: ZW10 -0.016 | ZWILCH -0.048 | ZYG11B 0.002

CN1CCc2c(c3ccccc3n2Cc2ccc(C(=O)NO)cc2)C1 [Tubastatin A]
inactive: ZW10 0.031 | ZWILCH -0.028 | ZYG11B 0.04

COc1cc(C(=O)O)ccc1NC(=O)[C@@H]1N[C@@H](CC(C)(C)C)[C@](C#N)(c2ccc(Cl)cc2F)[C@H]1c1cccc(Cl)c1F [idasanutlin]
inactive: ZW10 -0.035 | ZWILCH -0.051 | ZYG11B 0.01

FC(F)(F)c1ccc(/C=C/c2nc(COc3ccc(CCCCn4ccnn4)cc3)co2)cc1 [mubritinib]
inactive: ZW10 0.028 | ZWILCH 0.037 | ZYG11B 0.01

CC[C@H](C)[C@H](NC(=O)[C@H]([C@@H](C)CC)N(C)C(C)=O)C(=O)N[C@H](C(=O)N[C@@H](CC(C)C)C(=O)[C@@]1(C)CO1)[C@@H](C)O [epoxomicin]
inactive: ZW10 -0.046 | ZWILCH 0.013 | ZYG11B 0.123

O=C1c2ccccc2-c2n[nH]c3cccc1c23
inactive: ZW10 -0.031 | ZWILCH -0.007 | ZYG11B -0.033

NCC(=O)Nc1ccc(-n2nc(C(F)(F)F)cc2-c2ccc3c(ccc4ccccc43)c2)cc1
inactive: ZW10 -0.007 | ZWILCH -0.068 | ZYG11B -0.045

CC(C)N(C[C@H]1O[C@@H](n2cnc3c(N)ncnc32)[C@H](O)[C@@H]1O)[C@H]1C[C@@H](CCc2nc3cc(C(C)(C)C)ccc3[nH]2)C1 [pinometostat]
inactive: ZW10 0.152 | ZWILCH 0.074 | ZYG11B 0.01

Cc1cc(SCc2sc(-c3ccc(C(F)(F)F)cc3)nc2C)ccc1OCC(=O)O
inactive: ZW10 0.088 | ZWILCH 0.027 | ZYG11B -0.133

Cc1nc(Nc2n[nH]c3c2CN(C(=O)N[C@H](CN(C)C)c2ccccc2)C3(C)C)c2sccc2n1
inactive: ZW10 -0.11 | ZWILCH -0.042 | ZYG11B 0.026

Cc1ccc(-n2nc(C(C)(C)C)cc2NC(=O)Nc2ccc(OCCN3CCOCC3)c3ccccc23)cc1 [doramapimod]
inactive: ZW10 0.048 | ZWILCH -0.002 | ZYG11B 0.036

Cc1ccc(C(=O)N(CCCN)[C@@H](c2nc3cc(Cl)ccc3c(=O)n2Cc2ccccc2)C(C)C)cc1 [ispinesib]
inactive: ZW10 -0.179 | ZWILCH -0.045 | ZYG11B 0.041

COC(=O)N[C@@H](C)CNc1nccc(-c2cn(C(C)C)nc2-c2cc(Cl)cc(NS(C)(=O)=O)c2F)n1 [encorafenib]
inactive: ZW10 0.094 | ZWILCH 0.076 | ZYG11B -0.055

C[C@H](Nc1ncnc2nc[nH]c12)c1cc2cccc(Cl)c2c(=O)n1-c1ccccc1 [duvelisib]
inactive: ZW10 -0.002 | ZWILCH 0.044 | ZYG11B 0.062

Source: the supplement of paper PMC10849652
